# Measurements as given in PubChem BioAssay AID938 (National Center for Advancing Translational Sciences (NCATS), 2007).
# Where “and” joins values, the source holds several entries; their conditions need not be identical. Equal values may be shown once. In all, about 73,000 compounds went through this assay and about 1,800 (2.5%) were called active. Inconclusive results (about 13%) are left out. The call rests on the fitted dose curve; in most records, active means well fitted activation curve with a large enough effect; inconclusive means small, poorly fitted or top-dose-only effect; inactive means no such curve, though single readings can be large or run the other way. This excerpt belongs to a sample that is enriched for actives.
# Test: qHTS Assay for Agonists of the Thyroid Stimulating Hormone Receptor: Activators of Intracellular cAMP Concentrations in Parental HEK 293; further: nearly all actives have a fitted effect of over 55% in size; on activation: % of control where 0% means no effect
# Details: parental HEK293 CNG cAMP sensor, membrane potential fluorescence; series mostly up to 57.1 µM; activation: at the top concentration
# Procedure, shortened: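 Counterscreen for endogenous-receptor signalling: CNG-channel HEK 293 cells report cAMP rise by membrane depolarization. After 60 min dye equilibration with 100 uM RO 20-1724, compounds incubated 30 min before bottom-read fluorescence at 590 nm.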
# Potency means the concentration at half of the fitted maximal effect.
SMILES,activation,Potency
CCOC(=O)N1CCC(O)(c2cc(C)c(C)cc2C)CC1,22.9% (inactive),–
COc1cccc(Cn2c(=O)c(-c3cc(F)cc(F)c3)nc3cnc(OC)nc32)c1,15.7% (inactive),–
O=C(Nc1nnc(CCc2ccccc2)s1)C1CCCO1 (stereo not drawn),-1.9% (inactive),–
Cn1c(=O)n2n(c1=O)[C@H]1[C@H](O)[C@H]3O[C@H]3C(=O)[C@H]1CC2,0.42% [at 11.4 µM] (inactive),–
COCCn1c(SCC(=O)Nc2cc(Cl)ccc2OC)nc2c(c1=O)SC(C)C2 (stereo not drawn),27.1% (inactive),–
Fc1ccc(OCc2nn3c(Cn4nnc5ccccc54)nnc3s2)cc1,9.34% (inactive),–
Cc1nn(Cc2ccccc2)c(Cl)c1C(=O)OC1CCOC1=O (stereo not drawn),2.04% (inactive),–
CC(C)c1ccc2c([Si](C)(C)C)c3c(nc2c1)-c1cccc(=O)n1C3,2.88% (inactive),–
N#Cc1ccc(C(c2nnnn2CCc2ccccc2)N2CCCCCC2)cc1 (stereo not drawn),–,15.8 µM (active)
Cc1ccc(C)c(N2CCN(C(=O)CCc3nc4ccccc4[nH]3)CC2)c1,1.94% (inactive),–
O=C(NC(=O)c1ccc(Cl)c(Cl)c1)OC1CCS(=O)(=O)C1 (stereo not drawn),17.7% (inactive),–
CN(Cc1ccco1)c1ncncc1-c1ccoc1,11.1% (inactive),–
Cc1ccc(N2CCN(S(=O)(=O)c3ccc(F)cc3)CC2)c(C)c1,12.7% (inactive),–
C1CCC2OC2C1 (stereo not drawn),21.9% (inactive),–
c1ccc(-c2cc(-c3nnc4sc(-c5ccccn5)nn34)[nH]n2)cc1,–,25.1 µM (active)
COCCOC(=O)C1=C(C)NC(=O)CC1c1cc2c(cc1Br)OCO2 (stereo not drawn),-2.69% (inactive),–
CCn1cc(C(=O)NCc2ccc3c(c2)OCO3)c2cc(OC)c(OC)cc2c1=O,-7.17% (inactive),–
CC1CCN(C(=O)Cn2cc(C(=O)c3ccco3)c3ccccc32)CC1,–,20 µM (active)
COc1c(C)cccc1C(=O)Nc1cc(Cl)ccc1N1CCOCC1,–,25.1 µM (active)
COC(=O)c1ccc(COC(=O)c2c(C)nn(Cc3ccccc3Cl)c2Cl)o1,–,15.8 µM (active)
O=C(CSc1nnc(-c2ccco2)n1CC1CCCO1)c1ccccc1 (stereo not drawn),6.36% (inactive),–
Brc1cc(Br)c(Oc2cc(Br)c(Br)cc2Br)cc1Br,7.96% (inactive),–
C=CC(=O)c1ccc2ccccc2c1,8.58% (inactive),–

SMILES,activation,Potency
CC1CN(C(=O)c2ccc3c(c2)OCO3)OC(c2ccccc2)O1 (stereo not drawn),8.54% (inactive),–
Cn1cccc1C1(C(F)(F)F)NCCNC1=O (stereo not drawn),7.67% (inactive),–
COCCNc1cc(-c2c(C)noc2C)ncn1,2.35% (inactive),–
Cc1ccc2c(c1)c1ncn(CCC3=CCCCC3)c(=O)c1n2C,18.7% (inactive),–
COC(=O)C1(C)C=CCN1C(=O)c1ccccc1 (stereo not drawn),22% (inactive),–
Fc1ccccc1C(c1nnnn1Cc1ccc2c(c1)OCO2)N1CCN(Cc2ccccc2)CC1 (stereo not drawn),-1.23% (inactive),–
CN(C)c1ccc(NC(=O)c2ccncc2)c2ccccc12,-2.48% (inactive),–
Cc1cccc(C(=O)O)c1[N+](=O)[O-],15% (inactive),–
COC(=O)[C@@H]1CC[C@H](C)[C@@H](c2ccc(C)cc2)N1C(=O)c1ccc(/C=N\O[C@@H](C)c2cn([C@H](CO)Cc3ccccc3)nn2)cc1,9.66% [at 11.4 µM] (inactive) and 5.24% [at 11.4 µM] (inactive),–
COc1ccc(C2C(C(=O)Nc3ccccc3OC)=C(C)Nc3nnnn32)c(OC)c1 (stereo not drawn),5.5% (inactive),–
Cc1ccc(S(=O)(=O)N2CC(=O)Nc3ccccc32)cc1C,-6.15% [at 11.4 µM] (inactive),–
CCC(C)(C)NC(=O)C(c1cccn1C)N(Cc1ccc(C)cc1)C(=O)Cn1nnc2ccccc21 (stereo not drawn),–,15.8 µM (active)
COC(=O)C1C(=O)c2c([nH]c(C(=O)OCCSC)c2C)CC1C (stereo not drawn),13% (inactive),–
COc1ccccc1CNc1ncncc1-c1cccc(NS(C)(=O)=O)c1,0.742% (inactive),–
COc1ccccc1-c1cc(NCc2cccs2)ncn1,–,31.6 µM (active)
C/C(CCN1CCCCc2nc(C)c(C)cc21)=N\O[C@@H](C)c1cn([C@@H]2COC[C@@H]2O)nn1,6.27% [at 11.4 µM] (inactive),–
O=C(c1csnn1)N1CCC2(CC1)CN(c1ncccn1)C2,2.09% (inactive),–
CCC[C@H]1C(=O)N2C(N(C)C)=Nc3ccc(C)cc3N2C1=O,-3.93% [at 25.6 µM] (inactive),–
CC(C)(C)c1ccc(OC2C=CC(C#Cc3ccccc3)OC2CO)cc1 (stereo not drawn),12.6% [at 11.4 µM] (inactive),–
COc1ccc(C)c(Cn2c(-c3nonc3N)nc3ccccc32)c1,–,25.1 µM (active)
CC1CCCN(Cc2nc3c(c(=O)n(C)c(=O)n3C)n2CC(=O)c2ccccc2)C1 (stereo not drawn),14.5% (inactive),–
NC(=O)CSC1=Nc2ccccc2C2=NC(CCC(=O)NCc3ccc(F)cc3)C(=O)N12 (stereo not drawn),1.88% (inactive),–
CO/N=C\[C@@H](C)[C@H](OCc1ccccc1)C(C)C,-0.643% [at 11.4 µM] (inactive),–

SMILES,activation,Potency
COc1ccc(/C=C/NC(=O)c2ccc(OC)cc2)cc1,-3.02% [at 11.4 µM] (inactive),–
O=C(c1cc(C(F)(F)F)cc(C(F)(F)F)c1)N1CCC2(CCCN(c3ccccn3)C2)CC1,–,25.1 µM (active)
CCOC(=O)N1CCN(C(=O)C2CCN(c3ncnc4c3sc3cccc(F)c34)CC2)CC1,22.3% (inactive),–
CN(C)CCCCNC(=O)c1ccc(Cc2nc3ccccc3[nH]2)cc1,3.13% (inactive),–
CC(C)C(NC(=O)OCc1ccccc1)C(=O)OCC(=O)N1C(C)CCCC1C (stereo not drawn),4.71% (inactive),–
c1ccc(CSc2nnc(-c3ccco3)c(-c3ccco3)n2)cc1,17.4% (inactive),–
COCc1nnc(NC(=O)CS(=O)(=O)Cc2ccccc2)s1,0.984% (inactive),–
CCOC(=O)c1[nH]c2c(c1C)C(=O)CC(c1ccc(N(C)C)cc1)C2 (stereo not drawn),10% (inactive),–
c1ccc2nc(C3=NCCN3)cnc2c1,-2.21% (inactive),–
CC(C)NC(=O)CCCn1c(=S)[nH]c2cc3c(cc2c1=O)OCO3,8.66% (inactive),–
O=C(c1ccncc1)N1CCC2(CCCN(C(c3ccccc3)c3ccccc3)C2)CC1,–,10 µM (active)
COc1cc(Cl)c(C)cc1NC(=O)CSc1nnc(-c2cccnc2)n1Cc1ccco1,5.62% (inactive),–
Cc1cccc(OCc2nnc(SCn3nnc4ccccc4c3=O)o2)c1,–,25.1 µM (active)
COc1ccc(CCNC(=O)CSc2nc(C)nc3c2oc2ccccc23)cc1OC,0.977% (inactive),–
COc1cccc(Cn2c(=O)c(-c3ccccc3)nc3cnc(OC)nc32)c1,6.48% (inactive),–
CCC(c1nnnn1C1CCCC1)N1CCN(C(=O)c2ccco2)CC1 (stereo not drawn),25.9% (inactive),–
CC(=O)NC(C)c1nc2ccccc2n1Cc1ccccc1F (stereo not drawn),11.7% (inactive),–
CCn1nc(NC(=O)c2ccco2)c2cc3ccc(C)cc3nc21,1.12% (inactive),–
CC(=O)N1CCC2(CCCN(c3ncccn3)C2)CC1,5.39% (inactive),–
Cc1nc2cnc(N3CCN(C)CC3)nc2n(C[C@H]2CCCO2)c1=O,-4.71% (inactive),–
CCCC[C@@H]1C[C@H]1C(NC(=O)c1ccc(-c2ccccc2)cc1)c1ccc(-c2ccccc2)cc1 (stereo partly drawn),1.42% (inactive),–
Cn1c2c(c(=O)n(C)c1=O)CN(Cc1ccco1)CN2,23.6% (inactive),–
CN(C(=O)c1ccccn1)c1nnc(-c2ccccn2)s1,-4.34% (inactive),–

SMILES,activation,Potency
O=C(Nc1ccccc1N1CCN(c2ccccc2)CC1)c1cccc(F)c1,–,3.98 µM (active)
COc1ccccc1CNCc1cccs1,10.6% (inactive),–
COc1ccccc1Oc1ccc(S(=O)(=O)Nc2cccnc2)cc1,19.7% (inactive),–
Cc1ccc(C(=O)CSc2nc3ccccc3c(=O)n2N)o1,13.4% (inactive),–
Cc1ccc(S(=O)(=O)NCC(=O)OCC(=O)N2CCc3ccccc32)cc1,-6.34% (inactive),–
CC(C)C(c1nnnn1Cc1ccccc1)N1CCC(C(N)=O)CC1 (stereo not drawn),3.61% (inactive),–
Cc1ccc2c(c1)c1ncnc(N3CCc4ccccc4C3)c1n2C,–,25.1 µM (active)
Cc1ccc(NC(=O)CSc2nnc(-c3cnccn3)n2Cc2ccco2)cc1C,0.776% (inactive),–
CCC(C)(C)n1nnnc1C(c1cccs1)N1CCN(c2nc3ccccc3s2)CC1 (stereo not drawn),–,3.16 µM (active)
CCCn1c(C)nc2c(NCCCCN(CC)CC)nc(C)nc21,4.8% (inactive),–
CC(C)CC1(C(=O)NCc2ccccn2)C=CCN1C(=O)c1ccccc1 (stereo not drawn),–,25.1 µM (active)
Cc1cc(C)n(-c2nc(SCC(=O)N3CCCC3)c3c4c(sc3n2)CCCC4)n1,19.1% (inactive),–
Cc1ccccc1-c1nc(N(C)Cc2ccco2)c2ccccc2n1,–,25.1 µM (active)
Cc1cc(C)c2[nH]c(=O)c(C(c3nnnn3Cc3ccc4c(c3)OCO4)N3CCCC3)cc2c1 (stereo not drawn),26.5% (inactive),–
CN1CCC2(CC1)CCN(S(=O)(=O)c1ccccc1)CC2,–,3.98 µM (active)
O=C(NCc1ccco1)c1cccn2c(=O)c3cc(Br)ccc3nc12,5.6% (inactive),–
Cc1ccccc1C(=O)O,5.98% (inactive),–
C=CCc1cccc2cc(C(=O)OCC)c(=O)oc12,12.2% (inactive),–
Cc1noc(C)c1-c1cc(NCc2cccnc2)ncn1,-4.51% (inactive),–
O=C(O)CCCCC(=O)O,-7.63% (inactive),–
CCOC(=O)CSc1nnc(-c2cccc(Br)c2)o1,14.3% (inactive),–
C#CCC(C(=O)OC)(C(=O)OC)C(C[N+](=O)[O-])c1ccccc1 (stereo not drawn),-0.955% [at 11.4 µM] (inactive),–
N#Cc1nc(COc2ccc(Cl)cc2)oc1N1CCCC1,–,15.8 µM (active)

SMILES,activation,Potency
CC(=O)OCC1OC(C#CCCCc2ccccc2)C=CC1OC(C)=O (stereo not drawn),-0.905% [at 11.4 µM] (inactive),–
Cn1c(SCC(=O)c2cccs2)nnc1-c1ccco1,-17.6% (inactive),–
CCOC(=O)c1ccc(COC(=O)c2cc(=O)[nH]c3ccccc23)o1,3.05% (inactive),–
CCCC[C@@H]1C[C@H]1C(NC(=O)c1ccco1)c1ccc(C(=O)OC)cc1 (stereo partly drawn),–,25.1 µM (active)
CCOC(=O)N1CCN(C(=O)c2ccc(CN(c3ccc(C)c(C)c3)S(C)(=O)=O)cc2)CC1,-9.64% (inactive),–
COC(=O)[C@@]1(Cc2ccccc2)[C@H]2c3cc(C(=O)N4CCCC4)n(Cc4ccc(C)o4)c3C[C@H]2CN1C(=O)c1ccccc1,–,1.58 µM (active)
CCC(C)(C)n1nnnc1C(c1cccs1)N1CCN(Cc2ccccc2)CC1 (stereo not drawn),–,12.6 µM (active)
CCN(CC)C(=O)CCC(=O)Nc1ccc(C(=O)OC)cc1,2.85% (inactive),–
CCOC(=O)c1ccc(NC(=O)CS(=O)(=O)c2cn(CC)c3ccccc23)cc1,9.17% (inactive),–
COc1ccc(OC)c(C(=O)c2coc3ccc(O)c(CN4CCOCC4)c23)c1,17.1% (inactive),–
CCCC(=O)Nc1ccccc1N1CCN(C(=O)c2ccccc2)CC1,–,15.8 µM (active)
CCOC(=O)NCc1ccc2c(c1)OCO2,0.501% (inactive),–
CCOC(=O)c1ccc(N2C(=O)CC(N3CCC(C(=O)OCC)CC3)C2=O)cc1 (stereo not drawn),-3.39% (inactive),–
COCCCNC(=O)CSc1nc2ccc(N3CCOCC3)cc2c(=O)n1CCc1ccccc1,3.65% (inactive),–
O=C(NCc1ccccc1)[C@H]1C[C@@H]1[C@H](NP(=O)(c1ccccc1)c1ccccc1)c1ccccc1,21.5% (inactive),–
COc1ccc(NC(=O)N2CC3(CCN(C(=O)c4cccn4C)CC3)C2)cc1,5.6% (inactive),–
COc1ccc(CC(=O)Nc2c3c(nn2-c2cccc(Cl)c2)CS(=O)C3)cc1 (stereo not drawn),26.7% (inactive),–
CCOC(=O)c1cc2occc2n1CC(=O)N1CCN(C(=O)c2ccco2)CC1,-0.0256% (inactive),–
O=C1C[C@@H](O)[C@@H](O)[C@H]2[C@@H]3C(=O)N(Cc4ccc5c(c4)OCO5)C(=O)[C@@H]3CC[C@H]12,0.478% [at 11.4 µM] (inactive) and -2.17% [at 11.4 µM] (inactive),–
C[C@H]1CC[C@H](C(=O)O)N[C@@H]1c1ccc(C#Cc2ccccc2)cc1,0.689% [at 11.4 µM] (inactive),–
O=C(NCCc1ccc2c(c1)OCCO2)c1cc2ccccc2o1,–,25.1 µM (active)
